In the supplement of paper PMC4466140:

Columns and labels:
Assay in all cases: SPOT peptide array binding signal intensity (averaged, normalized) (arbitrary units (background-subtracted, floor 0; scale differs between SH3 domains)); higher = stronger binding of the SH3 domain to the peptide
AgAbp1 = target: AgAbp1
In short: (§1)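 Detection of bound protein relied on anti-GST antibody, an HRP anti-mouse secondary and luminol, with imaging and quantification in Genespotter. The bound protein was GST-fused SH3 domains from four yeast species, incubated at 10 μg/ml overnight at 4°C in TBS-based blocking buffer on cellulose membranes carrying synthetic 15-mer peptides with cysteines replaced by serines. Binding signal is normalized, background-subtracted spot intensity averaged over replicates, in arbitrary units that differ between domains.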

AgBbc1 = target: AgBbc1
In short: as §1

AgBem1-D1 = target: AgBem1-D1
In short: as §1

AgBzz1-D1 = target: AgBzz1-D1
In short: as §1

AgBzz1-D2 = target: AgBzz1-D2
In short: as §1

AgCyk3 = target: AgCyk3
In short: as §1

AgFus1 = target: AgFus1
In short: as §1

AgHof1 = target: AgHof1
In short: as §1

AgHse1 = target: AgHse1
In short: as §1

AgLsb1 = target: AgLsb1
In short: as §1

AgLsb4 = target: AgLsb4
In short: as §1

AgMyo5 = target: AgMyo5
In short: as §1

AgNbp2 = target: AgNbp2
In short: as §1

AgRvs167 = target: AgRvs167
In short: as §1

AgSho1 = target: AgSho1
In short: as §1

AgSla1-D1-D2 = target: AgSla1-D1-D2
In short: as §1

AgSla1-D3 = target: AgSla1-D3
In short: as §1

CaAbp1-D1 = target: CaAbp1-D1
In short: as §1

CaAbp1-D2 = target: CaAbp1-D2
In short: as §1

CaBbc1 = target: CaBbc1
In short: as §1

CaBem1-D1 = target: CaBem1-D1
In short: as §1

CaBzz1-D1 = target: CaBzz1-D1
In short: as §1

CaBzz1-D2 = target: CaBzz1-D2
In short: as §1

CaCyk3 = target: CaCyk3
In short: as §1

CaFus1 = target: CaFus1
In short: as §1

CaHof1 = target: CaHof1
In short: as §1

CaHse1 = target: CaHse1
In short: as §1

CaLsb1 = target: CaLsb1
In short: as §1

CaLsb4 = target: CaLsb4
In short: as §1

CaMyo5 = target: CaMyo5
In short: as §1

CaNbp2 = target: CaNbp2
In short: as §1

CaRvs167 = target: CaRvs167
In short: as §1

CaRvs167-3 = target: CaRvs167-3
In short: as §1

CaSho1 = target: CaSho1
In short: as §1

CaSla1-D1-D2 = target: CaSla1-D1-D2
In short: as §1

CaSla1-D3 = target: CaSla1-D3
In short: as §1

ScAbp1 = target: ScAbp1
In short: as §1

ScBbc1 = target: ScBbc1
In short: as §1

ScBem1-D1 = target: ScBem1-D1
In short: as §1

ScBzz1-D1 = target: ScBzz1-D1
In short: as §1

ScBzz1-D2 = target: ScBzz1-D2
In short: as §1

ScCyk3 = target: ScCyk3
In short: as §1

ScFus1 = target: ScFus1
In short: as §1

ScHof1 = target: ScHof1
In short: as §1

ScHse1 = target: ScHse1
In short: as §1

ScLsb1 = target: ScLsb1
In short: as §1

ScLsb2 = target: ScLsb2
In short: as §1

ScLsb3 = target: ScLsb3
In short: as §1

ScLsb4 = target: ScLsb4
In short: as §1

ScMyo3 = target: ScMyo3
In short: as §1

ScMyo5 = target: ScMyo5
In short: as §1

ScNbp2 = target: ScNbp2
In short: as §1

ScPex13 = target: ScPex13
In short: as §1

ScRvs167 = target: ScRvs167
In short: as §1

ScSho1 = target: ScSho1
In short: as §1

ScSla1-D1-D2 = target: ScSla1-D1-D2
In short: as §1

ScSla1-D3 = target: ScSla1-D3
In short: as §1

SpAbp1-D1 = target: SpAbp1-D1
In short: as §1

SpBbc1 = target: SpBbc1
In short: as §1

SpBzz1-D1 = target: SpBzz1-D1
In short: as §1

SpBzz1-D2 = target: SpBzz1-D2
In short: as §1

SpCyk3 = target: SpCyk3
In short: as §1

SpHof1 = target: SpHof1
In short: as §1

SpHof1-2 = target: SpHof1-2
In short: as §1

SpHof1-3 = target: SpHof1-3
In short: as §1

SpHse1 = target: SpHse1
In short: as §1

SpLsb1 = target: SpLsb1
In short: as §1

SpLsb4 = target: SpLsb4
In short: as §1

SpMyo1 = target: SpMyo1
In short: as §1

SpNbp2 = target: SpNbp2
In short: as §1

SpPex13 = target: SpPex13
In short: as §1

SpRvs167 = target: SpRvs167
In short: as §1

SpSla1-D1-D2 = target: SpSla1-D1-D2
In short: as §1

SpSla1-D3 = target: SpSla1-D3
In short: as §1

KDKKTKPTPPPKPSH
SPOT peptide array binding signal intensity (AgAbp1): 494
SPOT peptide array binding signal intensity (AgBbc1): 26.8
SPOT peptide array binding signal intensity (AgBem1-D1): 60.5
SPOT peptide array binding signal intensity (AgBzz1-D1): 42
SPOT peptide array binding signal intensity (AgBzz1-D2): 48
SPOT peptide array binding signal intensity (AgCyk3): ≤ 0
SPOT peptide array binding signal intensity (AgFus1): ≤ 0
SPOT peptide array binding signal intensity (AgHof1): 19.5
SPOT peptide array binding signal intensity (AgHse1): 29
SPOT peptide array binding signal intensity (AgLsb1): ≤ 0
SPOT peptide array binding signal intensity (AgLsb4): ≤ 0
SPOT peptide array binding signal intensity (AgMyo5): ≤ 0
SPOT peptide array binding signal intensity (AgNbp2): ≤ 0
SPOT peptide array binding signal intensity (AgRvs167): 1.5
SPOT peptide array binding signal intensity (AgSho1): 34.5
SPOT peptide array binding signal intensity (AgSla1-D1-D2): 7
SPOT peptide array binding signal intensity (AgSla1-D3): 4
SPOT peptide array binding signal intensity (CaAbp1-D1): 275
SPOT peptide array binding signal intensity (CaAbp1-D2): 226
SPOT peptide array binding signal intensity (CaBbc1): 132
SPOT peptide array binding signal intensity (CaBem1-D1): 0.5
SPOT peptide array binding signal intensity (CaBzz1-D1): 1220
SPOT peptide array binding signal intensity (CaBzz1-D2): 715
SPOT peptide array binding signal intensity (CaCyk3): ≤ 0
SPOT peptide array binding signal intensity (CaFus1): ≤ 0
SPOT peptide array binding signal intensity (CaHof1): 1.5
SPOT peptide array binding signal intensity (CaHse1): 2
SPOT peptide array binding signal intensity (CaLsb1): 1
SPOT peptide array binding signal intensity (CaLsb4): ≤ 0
SPOT peptide array binding signal intensity (CaMyo5): 2.25
SPOT peptide array binding signal intensity (CaNbp2): 0.5
SPOT peptide array binding signal intensity (CaRvs167): 1.5
SPOT peptide array binding signal intensity (CaRvs167-3): 4.5
SPOT peptide array binding signal intensity (CaSho1): 6
SPOT peptide array binding signal intensity (CaSla1-D1-D2): 10
SPOT peptide array binding signal intensity (CaSla1-D3): 2
SPOT peptide array binding signal intensity (ScAbp1): 735
SPOT peptide array binding signal intensity (ScBbc1): ≤ 0
SPOT peptide array binding signal intensity (ScBem1-D1): 9
SPOT peptide array binding signal intensity (ScBzz1-D1): ≤ 0
SPOT peptide array binding signal intensity (ScBzz1-D2): 79
SPOT peptide array binding signal intensity (ScCyk3): 1
SPOT peptide array binding signal intensity (ScFus1): 31
SPOT peptide array binding signal intensity (ScHof1): 1.75
SPOT peptide array binding signal intensity (ScHse1): 38
SPOT peptide array binding signal intensity (ScLsb1): ≤ 0
SPOT peptide array binding signal intensity (ScLsb2): ≤ 0
SPOT peptide array binding signal intensity (ScLsb3): 328
SPOT peptide array binding signal intensity (ScLsb4): ≤ 0
SPOT peptide array binding signal intensity (ScMyo3): ≤ 0
SPOT peptide array binding signal intensity (ScMyo5): ≤ 0
SPOT peptide array binding signal intensity (ScNbp2): 17
SPOT peptide array binding signal intensity (ScPex13): ≤ 0
SPOT peptide array binding signal intensity (ScRvs167): 1.17
SPOT peptide array binding signal intensity (ScSho1): 334
SPOT peptide array binding signal intensity (ScSla1-D1-D2): 9
SPOT peptide array binding signal intensity (ScSla1-D3): 5
SPOT peptide array binding signal intensity (SpAbp1-D1): 148
SPOT peptide array binding signal intensity (SpBbc1): 3.75
SPOT peptide array binding signal intensity (SpBzz1-D1): 26.5
SPOT peptide array binding signal intensity (SpBzz1-D2): ≤ 0
SPOT peptide array binding signal intensity (SpCyk3): ≤ 0
SPOT peptide array binding signal intensity (SpHof1): 5.5
SPOT peptide array binding signal intensity (SpHof1-2): 5.5
SPOT peptide array binding signal intensity (SpHof1-3): 67.8
SPOT peptide array binding signal intensity (SpHse1): 9.25
SPOT peptide array binding signal intensity (SpLsb1): 70.5
SPOT peptide array binding signal intensity (SpLsb4): ≤ 0
SPOT peptide array binding signal intensity (SpMyo1): 2
SPOT peptide array binding signal intensity (SpNbp2): 31
SPOT peptide array binding signal intensity (SpPex13): 9
SPOT peptide array binding signal intensity (SpRvs167): 2
SPOT peptide array binding signal intensity (SpSla1-D1-D2): 1.5
SPOT peptide array binding signal intensity (SpSla1-D3): ≤ 0
